From PubChem
NS1 function inh – inhibitors of influenza NS1 protein function; Potency, µM (highest dose often 46.1 µM), without a hit: at the top dose activity, positive = more growth; 270,000 compounds, 0.4% hits; also: potency is read from the fitted curve at half-maximal effect; actives are rising curves; nearly all actives have a fitted effect of over 50% in size
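In this qHTS, NS1 from influenza A is expressed in budding yeast, where it slows growth. Cells are switched from glucose to 2% galactose medium (pH 6.0, -URA), treated with compound, and growth recovery is read at OD600.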
SARS PLP yeast – blocks SARS-CoV papain-like protease in a yeast assay; S. cerevisiae expressing SARS-CoV PLpro, growth rescue; Potency, µM (top dose mostly 32.9 µM), for the others: at the highest dose activity, positive = growth rescue, most hits filed as activators; 330,000 compounds, 0.19% hits; also: potency is read from the fitted curve at half-maximal effect; 0% is about no effect; nearly all actives have a fitted effect of over 55% in size
Shiga toxin inh – inhibitors of Shiga toxin in Vero cells | Vero cells, Shiga toxin protein synthesis inhibition reporter | inhibition, % at 38.7 µM | 290,000 compounds, 9.2% hits | AID 2315; in the data active = inhibition mostly above about 28%, no sharp cut-off; inactive = mostly below about 43%; also: 0% is about no effect
Cycloheximide cs – counter-screen hit for Shiga toxin inhibitors, cycloheximide; 300,000 compounds, 12% hits; max response, %; cell reporter, cycloheximide protein synthesis inhibition counterscreen; AID 2314; in the data active = max response mostly above about 13%, no sharp cut-off; inactive = mostly below about 14%; also: read at 38.3 µM for the half of the compounds with a filed dose; 0% is about no effect
* = called active by the depositor; u = inconclusive; x = no result shown; + = active, no number. Compounds with a hit are over-represented: about 12% of the library has one in this group of screens. Unless noted, calls follow the shape of the full dose curve.

SMILES	NS1 function inh	SARS PLP yeast	Shiga toxin inh	Cycloheximide cs
O=c1oc(Nc2ccc(F)cc2)nc2ccccc12	-14.0%	-0.6%	81.2*	16.8*
CC12CCC(=O)N1C(C(=O)Nc1cc(Cl)ccc1N1CCOCC1)CS2 (stereo not drawn)	-0.6%	14.4%	-13.0	0.8
N/C(Cc1cccs1)=N\OC(=O)COc1ccc(Br)cc1Cl	-22.3%	-16.1%	139.9*	32.8*
COC(=O)CSc1nc2cc3c(cc2cc1C#N)OCO3	-9.3%	3.3%	89.6*	38.0*
O=C(c1ccccc1)N1N=C(C(F)(F)F)CC1(O)c1ccccc1O (stereo not drawn)	-37.1%	-10.7%	14.2	11.9
CN1CCN(c2ccc(Cl)cc2N)CC1	4.9%	-0.4%	12.8	11.2*
O=C(N1CCCC1)C(F)(F)Oc1ccc(F)cc1	-4.7%	0.3%	32.0*	14.5
O=C(c1ccccc1)c1cccs1	x	6.0%	33.3	6.1
CCC(=O)Nc1ccc(/C(C)=N/NC(=O)c2c(Br)c(C)nn2C)cc1	3.7%	4.4%	14.6	-1.6
CN(C)c1ccc(C(=O)C(=O)c2ccccc2)cc1	-4.6%	-3.4%	66.7*	48.7*
CC1(C)[C@@H](CC(=O)O)CCC[C@@H]1CC(=O)O	-2.0%	x	x	x
O=C(c1ccco1)N(CCCN1CCOCC1)c1nc(-c2ccc(F)cc2)cs1	-79.8%	-1.2%	4.7	2.6
COc1ccc(N(CN2C(=O)c3ccccc3C2=O)C(=O)C(C)C)cc1	-15.8%	4.3%	12.4	21.5*
O=C(Nc1nccs1)c1ccccc1[N+](=O)[O-]	-0.7%	13.4%	-14.9	-1.9
Oc1ccccc1/C=N/Nc1nccnc1Cl	-186.4%	-33.2%	106.4	37.7*
CCN(CC)S(=O)(=O)c1cccc(NN=c2c(=O)c3ccccc3c2=O)c1	5.3%	0.4%	1.6	0.8
COCCN(C(=O)c1ccco1)c1nnc(-c2ccc(F)cc2)s1	2.5%	-1.8%	44.4	23.4*
CNS(=O)(=O)c1cc(NC(=O)c2cnc(SC)n2-c2ccccc2)ccc1C	9.9%	0.5%	-6.3	-3.7
O=C(/C=C\N1CCOCC1)c1ccc(Br)cc1	-97.7%	-16.4%	33.9*	26.7*
CCCC(=O)Nc1nnc(-c2ccc3c(c2)OCO3)s1	-4.7%	-3.7%	-2.6	-0.9
COc1ccc(/C=N\NC(=O)C2CCCC2)cc1Br	-0.9%	-3.1%	-21.5	-2.6
Cc1nc2ccc(S(=O)(=O)NCC(=O)NCCc3ccc(Cl)cc3)cc2s1	-0.1%	1.2%	-9.9	-3.4
COc1ccccc1/C=C/C(=O)NCC(=O)N/N=C/c1ccccc1	x	-5.4%	-3.6	8.9
Nc1cc(C(=O)OCC(=O)N2CCCC2)ccc1Cl	u	-0.2%	50.0*	30.5*
CCNC(=S)NNC(=O)c1cc(-c2ccccc2C)nc2ccccc12	10.9%	5.4%	19.0	1.7
SMILES	NS1 function inh	SARS PLP yeast	Shiga toxin inh	Cycloheximide cs
Cc1cc(C)n(-c2nc(Nc3ccccc3)nc(-n3nc(C)cc3C)n2)n1	-17.1%	-3.9%	-21.6	8.5
CC(C)(C)c1ccc(C(=O)Cn2cnnc2C#N)cc1	13.7%	-2.7%	17.2	9.6
CNc1nc(OCC#N)nc(N2CCCCC2)n1	0.0%	0.8%	-17.0	0.9
CCOC(=O)Cc1csc(NC(=O)c2ccc(OC)c(OC)c2)n1	-6.6%	-10.8%	-14.7	1.7
COc1ccc(-c2cc(C(=O)Nc3cccnc3)no2)cc1OC	-15.5%	-3.2%	59.9*	32.2*
COc1cc2c(cc1NC(=O)CSc1ccccc1)oc1ccccc12	2.0%	-26.1%	19.1	29.0*
COc1ccccc1OCC(=O)Nc1ccc2c(c1)OCO2	-0.2%	-7.2%	65.8*	25.2*
O=C(CSc1ncnc2ccccc12)c1ccc2c(c1)OCCO2	5.6%	-17.6%	185.4*	45.9*
CCOc1ccc(CNC(=O)CCC(=O)N2Cc3cccc(OC)c3Oc3ncccc32)cc1	8.1%	6.6%	-4.2	-2.6
Fc1cccc(C[n+]2csc3ccccc32)c1	-11.1%	-28.8%	9.1	2.4
O=C(c1ccc(Cl)s1)N1CCN(c2ccccc2)CC1	-7.2%	26.5%	28.1*	17.4*
Cn1c(/C=N/Nc2nc3ccccc3[nH]2)nc2ccccc21	x	-18.5%	154.1*	34.4*
COc1ccc(COCC(O)CN(Cc2ccccc2)C(C)C)cc1OC (stereo not drawn)	x	1.3%	5.5	-2.0
O=C(C[n+]1ccc(C(=O)N/N=C/c2ccc(O)cc2)cc1)c1ccccc1	12.0%	-9.6%	-4.5	10.5
